Measured values taken from PubChem BioAssay (NCI).
This is part of a sample that, as a whole, favours compounds with a hit. Of some 79,000 tested, about 15% had one in any assay. The source made the active and inactive calls. Rule as the data show it: active = growth inhibition above about 70%; inactive = the rest.

What was measured:
[1] = NCI Yeast Anticancer Drug Screen. Data for the rad50 strain (AID 155);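 also: 0% = growth of vehicle-only cultures of the same strain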; conditions: S. cerevisiae rad50 strain growth inhibition; at 50.0 µM; stronger effect = higher value
In short: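 Growth of the mutant yeast was measured after compound exposure and referenced to vehicle-treated cultures.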

[2] = NCI Yeast Anticancer Drug Screen. Data for the mec2-1 strain (AID 157); conditions: S. cerevisiae mec2-1 strain, at 50.0 µM, stronger effect = higher value
In short: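 Growth inhibition is read against vehicle-treated controls after compound exposure of the mec2-1 yeast strain, which is defective in DNA damage repair or cell cycle control.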

[3] = NCI Yeast Anticancer Drug Screen. Data for the sgs1 mgt1 strain (AID 161);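 also: 0% = growth of cultures given vehicle only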; conditions: S. cerevisiae sgs1 mgt1 strain, at 50.0 µM, stronger effect = higher value
In short: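 This yeast growth screen uses a strain with defined DNA-repair lesions; compound-treated growth is compared with vehicle-treated growth.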

[4] = NCI Yeast Anticancer Drug Screen. Data for the cln2 rad14 strain (AID 165);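 also: 0% = growth equal to vehicle treated cultures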; conditions: S. cerevisiae cln2 rad14 strain, at 50.0 µM, stronger effect = higher value
In short: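 Growth inhibition, relative to vehicle-treated controls, is the read-out. The test organism is a yeast strain with defined genetic alterations, cln2 rad14.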

[5] = NCI Yeast Anticancer Drug Screen. Data for the bub3 strain (AID 167); conditions: S. cerevisiae bub3 mutant strain, at 50.0 µM, stronger effect = higher value
In short: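 Whole-cell yeast assay. The mutant strain was incubated with compounds, and growth inhibition was determined by comparison with vehicle-treated cells.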

[6] = NCI Yeast Anticancer Drug Screen. Data for the mlh1 rad18 strain (AID 175); conditions: S. cerevisiae mlh1 rad18 strain growth inhibition; at 50.0 µM; stronger effect = higher value
In short: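 Cells of a genetically altered yeast strain, deficient in DNA damage repair, were treated with compound. Their growth was then compared with that of vehicle-treated cultures to give inhibition.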

Measured: growth inhibition

CC(=O)Cn1c(=O)oc2ccccc2c1=O
inactive: [1] 22.6% | [2] -9% | [3] -10.7% | [4] 49.5% | [5] 17.9% | [6] 10.1%

CCN(CC)C(=O)Oc1cc(C(=O)N(CC)CC)c(OC(=O)N(CC)CC)cc1C(=O)N(CC)CC
inactive: [1] 5.1% | [2] 8.15% | [3] -1.6% | [4] -1.4% | [5] 1% | [6] 30.1%

c1ccc(C2=NN(c3ccccc3)C3C4CCC(C4)C23)cc1 (stereo unspecified)
inactive: [1] -5.6% | [2] 8.15% | [3] -6.2% | [4] -49% | [5] 13.8% | [6] 12.1%

O=P(CCC(O)c1ccccc1)(c1ccccc1)c1ccccc1 (stereo unspecified)
inactive: [1] -7.45% | [2] 5.65% | [3] -0.65% | [4] 0.5% | [5] -9.6% | [6] 9.8%

CC(C)NC(=O)OCc1nnn2c1CCC2
inactive: [1] -6.9% | [2] 0.05% | [3] -12.5% | [4] -22.7% | [5] -0.05% | [6] -4.05%

Cn1c(=O)c2c(nc(Cl)n2C)n(C)c1=O
inactive: [1] 42.5% | [2] 14.5% | [3] -16.1% | [4] -29.3% | [5] -7.65% | [6] 28.9%

COC1CCC(OC)(C(=O)NN)O1 (stereo unspecified)
inactive: [1] -22.9% | [2] -53.1% | [3] -9.45% | [4] 4.3% | [5] -57.2% | [6] -0.6%

c1ccc(-c2cc(-c3ccccc3)nc(-c3ccccc3)c2)cc1
inactive: [1] -7.2% | [2] -4.05% | [3] 10.1% | [4] -33% | [5] 9.65% | [6] 1.6%

CNC(C#N)c1ccco1 (stereo unspecified)
inactive: [1] 11.3% | [2] -17.2% | [3] 16% | [4] 8.4% | [5] 13.4% | [6] 22.1%

COc1cc(OC)c(C(=O)/C=C/c2ccccc2)c(O)c1OC
inactive: [1] 24.8% | [2] -7.8% | [3] 20.9% | [4] -45.2% | [5] -15.1% | [6] 30.6%

CC(C)(C)NCCCCCO
inactive: [1] -11.8% | [2] 17.6% | [3] 16.1% | [4] -8.35% | [5] -5.7% | [6] -16.1%

O=c1c2cc3c(cc2[nH]c2ncccc12)OCO3
inactive: [1] -12.8% | [2] 0.65% | [3] 2.85% | [4] 13.8% | [5] -2.55% | [6] 26.3%

Fc1ccc(C2(c3ccc(F)cc3)CCCO2)cc1
inactive: [1] 4.4% | [2] -22.4% | [3] -6.15% | [4] 25.7% | [5] -4.1% | [6] 6.2%

O=c1c2cc(S(=O)(=O)Nc3ccc(Cl)cc3Cl)ccc2ncn1NS(=O)(=O)c1cccc2ccccc12
inactive: [1] 10.9% | [2] -5.4% | [3] 28.6% | [4] 18.8% | [5] 8.85% | [6] 14.9%

CN(C)c1nc(N)c2ccc(Cl)cc2n1
inactive: [1] -8% | [2] 10.6% | [3] -7.15% | [4] 0.85% | [5] -8.05% | [6] 8.7%

Nc1nc(N)c(N=Nc2ccc(S(=O)(=O)O)cc2)c(N)n1
inactive: [1] -5.35% | [2] -5.3% | [3] 4.25% | [4] -21.1% | [5] 2% | [6] 10.5%

O=C(O)C1CC(Br)C(Br)CC1C(=O)Nc1cccc2ccccc12 (stereo unspecified)
inactive: [1] 11.8% | [2] 6.45% | [3] 2.85% | [4] -39.3% | [5] 1.3% | [6] 32.1%

O=C([O-])c1cc(I)cc(I)c1[OH2+].O=C([O-])c1cc(I)cc(I)c1[OH2+].[Mn+2]
inactive: [1] -1.55% | [2] -19.4% | [3] -6.2% | [4] -23.7% | [5] -46% | [6] 5.8%

CCOc1ccccc1C(=O)N(CC)CC
inactive: [1] -8.55% | [2] -3.2% | [3] -4.6% | [4] -5.85% | [5] -9.8% | [6] -5.65%

CC(C)NC(=O)/C=C/C(=O)O
inactive: [1] -16.1% | [2] -20.4% | [3] -41.2% | [4] -7.4% | [5] -11.2% | [6] -9.1%

CCOC(=O)C(F)C(C)=O (stereo unspecified)
active: [1] 92% | [2] 94.5% | [4] 97.4% | [5] 99.5% | [6] 91.8%
inactive: [3] 56.2%

O=c1ccc2c(O)c([N+](=O)[O-])cc([N+](=O)[O-])c2[nH]1
inactive: [1] 10% | [2] -15.7% | [3] 3.15% | [4] 8.85% | [5] 6.3% | [6] 20.2%

Clc1nncc2sc(-c3ccccc3)nc12
inactive: [1] 20.9% | [2] -1.7% | [3] 28.1% | [4] 17.4% | [5] 18.3% | [6] -18.3%

O=C1C(Cl)N(c2ccc([N+](=O)[O-])cc2)C1c1c[nH]c2ccccc12 (stereo unspecified)
inactive: [1] -4.2% | [2] -38.6% | [3] -0.3% | [4] 8.75% | [5] 19.2% | [6] -31.4%

C1COCCN2CCOCCOCCN(CCO1)CCOCC2
inactive: [1] 3.6% | [2] 11.2% | [3] -0.25% | [4] 12.7% | [5] 23.6% | [6] 23.7%

Nc1ccc[nH]c1=O
inactive: [1] 15.7% | [2] 4% | [3] 19.6% | [4] 8.8% | [5] 20.7% | [6] -12.4%

C[n+]1cccc(NC(=O)COc2ccc(Cl)c(Cl)c2)c1
inactive: [1] 15.3% | [2] 3.95% | [3] -5.4% | [4] -18% | [5] -1.75% | [6] 21.5%

CCOC(=O)c1cc(NC(C)=O)cn1C
inactive: [1] 4.4% | [2] 8.8% | [3] -1.15% | [4] -11% | [5] 6.45% | [6] 16.4%

COc1nc(NC2OC(CO)C(O)C(O)C2O)c(Br)c(=O)n1C (stereo unspecified)
inactive: [1] 4.4% | [2] -1.15% | [3] -3.6% | [4] -4.1% | [5] 0.75% | [6] 23%

CC1CCCCCN1CCC(=O)c1ccccc1 (stereo unspecified)
inactive: [1] 17.9% | [2] 25.1% | [3] 17.9% | [4] 19.2% | [5] 32.6% | [6] 8.65%

Cc1cccc(C)c1NC(=O)C(=O)CC(=O)/C=C/c1ccccc1
inactive: [1] -14.5% | [2] -20.2% | [3] -30.6% | [4] 3.05% | [5] -23.1% | [6] -28.7%

CCCNc1nc2c(s1)c1c(O)c3c(O)c(C)c4c(c32)C(=O)C(C)(O/C=C\C(OC)C(C)C(OC(C)=O)C(C)C(O)C(C)C(O)C(C)/C=C/C=C(/C)C(=O)N1)O4 (stereo unspecified)
inactive: [1] 8.75% | [2] 9.7% | [3] 3.2% | [4] 10.2% | [5] 14.2% | [6] 17.3%

C/C(=C\Cc1cc(O)c(C)cc1O)CC/C=C(\C)Cc1cc(C)co1
inactive: [1] -14.9% | [2] -19.7% | [3] -35.5% | [4] 17.9% | [5] -1.3% | [6] -8.75%

C=CCOCC(COC(=O)CCCCCCCCCCCCCCCCC)OCC=C (stereo unspecified)
inactive: [1] -8.85% | [2] -2.85% | [3] -0.25% | [4] 18.9% | [5] -16.8% | [6] 6.5%

CCOC(=O)C(=O)C(C(=O)c1ccccn1)c1nc2n(c1O)C(=N)N=N2 (stereo unspecified)
inactive: [1] -4.1% | [2] 4.4% | [3] -3.1% | [4] -0.25% | [5] -5.35% | [6] 5.3%

CCCN(CCC)S(=O)(=O)c1ccc(NC(=O)OC(c2ccccc2)(c2ccccc2)c2ccccc2)cc1
inactive: [1] 24.1% | [2] -4.3% | [3] 5.4% | [4] 7.95% | [5] -3.7% | [6] 0.95%

NC1=Nc2cc(Cl)ccc2Sc2nc3ccccc3n21
inactive: [1] -18.4% | [2] -65.4% | [3] -17.6% | [4] 0.55% | [5] 10.9% | [6] -2.8%

CCC(=O)OCCCCCCOC(=O)CC
inactive: [1] 18.3% | [2] 6% | [3] 12.5% | [4] -15% | [5] 19.9% | [6] -5.9%

CNc1ccc(OC)cc1
inactive: [1] -4.9% | [2] -0.9% | [3] -13.4% | [4] -1% | [5] 7.35% | [6] 3.25%

COC(=O)C1(C)CCCC2(C)C1CCC13OC(=O)C(C(C)C)(CC21)C3O (stereo unspecified)
inactive: [1] -3.6% | [2] -28.3% | [3] -10.8% | [4] -33.7% | [5] -1.45% | [6] -28.8%

OC1COCOC1C(O)C1OCOCC1O (stereo unspecified)
inactive: [1] 3% | [2] 9.8% | [3] 7.85% | [4] 4.3% | [5] -6.15% | [6] 1.75%
